# Article PMC7862700, “An all-to-all approach to the identification of sequence-specific readers for epigenetic DNA modifications on cytosine”
# Assays:
# Assay in all cases: DAPPL (digital affinity profiling via proximity ligation, sequencing); 10 mM Tris-HCl pH 7.5, 50 mM NaCl, 1 mM DTT, 4% glycerol, room temperature, 30 min; GST-TFs on glutathione beads, 16-mer random dsDNA library, 0.1% formaldehyde crosslink after washing; high values mean tight binding
# FEV = biological target: T1, FEV (Homo sapiens, UniProt Q99581 1-238); settings: protein: recombinant; tags: N-terminal GST; dsDNA, one strand shown
# T1 sequence: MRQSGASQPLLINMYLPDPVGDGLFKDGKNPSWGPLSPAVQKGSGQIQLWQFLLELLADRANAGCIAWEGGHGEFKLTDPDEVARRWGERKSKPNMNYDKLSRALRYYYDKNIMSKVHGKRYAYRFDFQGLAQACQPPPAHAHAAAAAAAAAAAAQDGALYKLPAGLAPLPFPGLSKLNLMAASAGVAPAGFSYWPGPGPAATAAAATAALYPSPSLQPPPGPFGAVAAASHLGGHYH
# Method in brief: (§1)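 Each value of binding signal is a hexamer's read frequency for a factor divided by the same hexamer's frequency in the tag-only sample. Barcoded, bead-captured GST fusions of human transcription factors made in yeast were pooled with that sample and incubated with 200 nmole of a random double-stranded 16-mer DNA library in Tris/NaCl/DTT/glycerol buffer at room temperature for 30 min. Washing, 0.1% formaldehyde crosslinking, proximity ligation, PCR and Illumina NextSeq500 sequencing followed.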
# ETV5 = ETV5 (Homo sapiens, UniProt P41161 1-510); settings: protein: recombinant; tags: N-terminal GST; dsDNA, one strand shown
# Method in brief: as §1
# HSF1 = HSF1 (Homo sapiens, UniProt Q00613 1-529); settings: protein: recombinant; tags: N-terminal GST; chain copies: 3; dsDNA, one strand shown
# Method in brief: as §1
# SPIC = biological target: T2, SPIC (Homo sapiens, UniProt Q8N5J4 1-248); settings: protein: recombinant; tags: N-terminal GST; dsDNA, one strand shown
# T2 sequence: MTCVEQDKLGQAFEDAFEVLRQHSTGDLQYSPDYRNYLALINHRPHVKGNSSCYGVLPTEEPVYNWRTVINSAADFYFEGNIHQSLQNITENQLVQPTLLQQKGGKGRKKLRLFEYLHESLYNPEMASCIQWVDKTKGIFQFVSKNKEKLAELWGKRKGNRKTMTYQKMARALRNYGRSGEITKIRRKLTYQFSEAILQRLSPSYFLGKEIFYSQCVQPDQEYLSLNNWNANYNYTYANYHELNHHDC
# Method in brief: as §1
# ELF4 = ELF4 (Homo sapiens, UniProt Q99607 1-663); settings: protein: recombinant; tags: N-terminal GST; dsDNA, one strand shown
# Method in brief: as §1
# ELK4 = biological target: T3, ELK4 (Homo sapiens, UniProt P28324-2 1-405); settings: protein: recombinant; tags: N-terminal GST; dsDNA, one strand shown
# T3 sequence: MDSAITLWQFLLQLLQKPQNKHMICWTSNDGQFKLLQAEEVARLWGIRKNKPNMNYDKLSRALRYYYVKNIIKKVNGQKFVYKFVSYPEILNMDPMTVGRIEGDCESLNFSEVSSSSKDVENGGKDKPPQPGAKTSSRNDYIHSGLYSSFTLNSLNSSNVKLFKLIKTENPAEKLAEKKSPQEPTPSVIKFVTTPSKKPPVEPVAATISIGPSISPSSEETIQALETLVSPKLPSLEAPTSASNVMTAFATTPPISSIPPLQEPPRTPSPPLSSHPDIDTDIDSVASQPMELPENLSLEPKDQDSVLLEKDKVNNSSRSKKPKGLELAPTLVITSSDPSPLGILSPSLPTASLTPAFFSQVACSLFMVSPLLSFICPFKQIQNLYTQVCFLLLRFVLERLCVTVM
# Method in brief: as §1
# ETV2 = biological target: T4, ETV2 (Homo sapiens, UniProt O00321 1-342); settings: protein: recombinant; tags: N-terminal GST; dsDNA, one strand shown
# T4 sequence: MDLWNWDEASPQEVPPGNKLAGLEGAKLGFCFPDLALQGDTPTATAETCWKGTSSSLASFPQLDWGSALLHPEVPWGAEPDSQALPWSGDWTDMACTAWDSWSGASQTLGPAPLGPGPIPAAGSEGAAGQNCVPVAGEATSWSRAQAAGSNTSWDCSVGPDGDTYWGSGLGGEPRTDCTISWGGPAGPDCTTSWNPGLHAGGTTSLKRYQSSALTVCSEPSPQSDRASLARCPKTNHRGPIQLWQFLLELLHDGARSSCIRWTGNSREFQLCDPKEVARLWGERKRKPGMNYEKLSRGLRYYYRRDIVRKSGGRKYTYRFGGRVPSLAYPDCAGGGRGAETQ
# Method in brief: as §1
# ELF3 = biological target: T5, ELF3 (Homo sapiens, UniProt P78545 1-371); settings: protein: recombinant; tags: N-terminal GST; dsDNA, one strand shown
# T5 sequence: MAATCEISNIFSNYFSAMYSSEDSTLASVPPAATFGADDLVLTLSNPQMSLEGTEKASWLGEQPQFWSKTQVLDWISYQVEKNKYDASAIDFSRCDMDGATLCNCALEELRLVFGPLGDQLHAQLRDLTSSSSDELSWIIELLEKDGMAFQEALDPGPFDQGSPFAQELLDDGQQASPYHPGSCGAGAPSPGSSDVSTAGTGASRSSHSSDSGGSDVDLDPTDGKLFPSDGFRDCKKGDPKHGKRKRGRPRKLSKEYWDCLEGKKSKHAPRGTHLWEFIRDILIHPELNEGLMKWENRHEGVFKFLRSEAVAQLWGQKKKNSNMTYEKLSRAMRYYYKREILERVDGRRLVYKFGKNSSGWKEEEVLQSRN
# Method in brief: as §1
# CRX = CRX (Homo sapiens, UniProt O43186 1-299); settings: protein: recombinant; tags: N-terminal GST; dsDNA, one strand shown
# Method in brief: as §1
# ETV1 = ETV1 (Homo sapiens, UniProt P50549 1-477); settings: protein: recombinant; tags: N-terminal GST; dsDNA, one strand shown
# Method in brief: as §1
# ERF = biological target: T6, ERF (Homo sapiens, UniProt P50548 1-548); settings: protein: recombinant; tags: N-terminal GST; dsDNA, one strand shown
# T6 sequence: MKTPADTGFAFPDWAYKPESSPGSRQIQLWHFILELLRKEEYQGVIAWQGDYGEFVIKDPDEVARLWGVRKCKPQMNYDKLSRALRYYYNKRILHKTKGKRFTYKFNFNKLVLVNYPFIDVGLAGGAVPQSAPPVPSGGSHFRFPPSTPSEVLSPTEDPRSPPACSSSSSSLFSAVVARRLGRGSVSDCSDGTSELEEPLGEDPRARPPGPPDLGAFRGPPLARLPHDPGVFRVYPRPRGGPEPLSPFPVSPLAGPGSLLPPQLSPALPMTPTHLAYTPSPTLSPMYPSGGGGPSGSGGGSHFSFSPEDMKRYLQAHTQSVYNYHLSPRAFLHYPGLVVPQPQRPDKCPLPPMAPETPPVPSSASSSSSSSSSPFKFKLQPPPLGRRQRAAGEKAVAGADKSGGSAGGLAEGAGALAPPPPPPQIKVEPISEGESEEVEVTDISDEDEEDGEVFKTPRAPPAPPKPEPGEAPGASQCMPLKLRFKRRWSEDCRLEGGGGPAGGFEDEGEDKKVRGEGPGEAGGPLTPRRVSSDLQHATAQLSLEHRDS
# Method in brief: as §1
# ETV3L = biological target: T7, ETV3L (Homo sapiens, UniProt Q6ZN32 1-361); settings: protein: recombinant; tags: N-terminal GST; dsDNA, one strand shown
# T7 sequence: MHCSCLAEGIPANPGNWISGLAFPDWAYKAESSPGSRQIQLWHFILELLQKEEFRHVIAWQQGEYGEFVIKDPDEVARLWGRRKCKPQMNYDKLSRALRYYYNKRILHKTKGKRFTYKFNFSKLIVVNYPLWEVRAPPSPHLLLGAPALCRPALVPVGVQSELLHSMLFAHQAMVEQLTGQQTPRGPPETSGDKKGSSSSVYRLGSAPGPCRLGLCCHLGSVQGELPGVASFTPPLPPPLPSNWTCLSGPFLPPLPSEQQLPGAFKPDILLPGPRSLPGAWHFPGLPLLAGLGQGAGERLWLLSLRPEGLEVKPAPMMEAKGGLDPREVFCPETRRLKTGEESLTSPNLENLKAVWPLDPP
# Method in brief: as §1
# ETS2 = biological target: T8, ETS2 (Homo sapiens, UniProt P15036 1-469); settings: protein: recombinant; tags: N-terminal GST; dsDNA, one strand shown
# T8 sequence: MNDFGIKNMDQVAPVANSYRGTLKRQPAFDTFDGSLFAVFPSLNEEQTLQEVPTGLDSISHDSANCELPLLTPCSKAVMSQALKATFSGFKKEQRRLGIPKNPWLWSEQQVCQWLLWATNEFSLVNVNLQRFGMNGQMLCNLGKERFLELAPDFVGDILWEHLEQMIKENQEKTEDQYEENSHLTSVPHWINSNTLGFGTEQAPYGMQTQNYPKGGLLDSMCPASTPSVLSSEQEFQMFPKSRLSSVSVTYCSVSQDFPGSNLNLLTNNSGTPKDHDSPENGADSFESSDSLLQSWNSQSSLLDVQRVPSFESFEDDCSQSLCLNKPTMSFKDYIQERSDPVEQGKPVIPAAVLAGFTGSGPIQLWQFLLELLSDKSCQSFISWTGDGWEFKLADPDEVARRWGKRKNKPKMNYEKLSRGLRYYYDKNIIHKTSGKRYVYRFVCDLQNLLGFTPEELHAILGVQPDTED
# Method in brief: as §1
# SPDEF = biological target: T9, SPDEF (Homo sapiens, UniProt O95238 1-335); settings: protein: recombinant; tags: N-terminal GST; dsDNA, one strand shown
# T9 sequence: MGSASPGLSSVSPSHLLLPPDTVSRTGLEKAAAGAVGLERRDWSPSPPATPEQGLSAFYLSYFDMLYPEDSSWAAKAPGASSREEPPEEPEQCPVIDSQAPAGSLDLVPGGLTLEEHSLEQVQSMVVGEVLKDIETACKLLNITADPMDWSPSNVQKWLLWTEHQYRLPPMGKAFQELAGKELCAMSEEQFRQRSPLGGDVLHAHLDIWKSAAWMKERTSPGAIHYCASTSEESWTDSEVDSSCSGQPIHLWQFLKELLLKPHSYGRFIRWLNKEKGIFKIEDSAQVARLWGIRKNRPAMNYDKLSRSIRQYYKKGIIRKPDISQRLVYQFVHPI
# Method in brief: as §1
# ETV7 = biological target: T10, ETV7 (Homo sapiens, UniProt Q9Y603 1-341); settings: protein: recombinant; tags: N-terminal GST; dsDNA, one strand shown
# T10 sequence: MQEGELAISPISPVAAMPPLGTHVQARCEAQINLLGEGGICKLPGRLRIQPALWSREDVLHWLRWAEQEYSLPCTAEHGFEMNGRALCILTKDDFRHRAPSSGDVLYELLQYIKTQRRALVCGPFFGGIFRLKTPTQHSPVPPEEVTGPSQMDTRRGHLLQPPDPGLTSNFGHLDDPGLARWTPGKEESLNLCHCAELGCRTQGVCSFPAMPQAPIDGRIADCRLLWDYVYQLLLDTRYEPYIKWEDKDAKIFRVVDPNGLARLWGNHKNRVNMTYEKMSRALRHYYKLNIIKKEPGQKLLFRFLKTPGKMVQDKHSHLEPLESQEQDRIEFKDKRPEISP
# Method in brief: as §1
# ELF5 = biological target: T11, ELF5 (Homo sapiens, UniProt Q9UKW6-2 1-255); settings: protein: recombinant; tags: N-terminal GST; dsDNA, one strand shown
# T11 sequence: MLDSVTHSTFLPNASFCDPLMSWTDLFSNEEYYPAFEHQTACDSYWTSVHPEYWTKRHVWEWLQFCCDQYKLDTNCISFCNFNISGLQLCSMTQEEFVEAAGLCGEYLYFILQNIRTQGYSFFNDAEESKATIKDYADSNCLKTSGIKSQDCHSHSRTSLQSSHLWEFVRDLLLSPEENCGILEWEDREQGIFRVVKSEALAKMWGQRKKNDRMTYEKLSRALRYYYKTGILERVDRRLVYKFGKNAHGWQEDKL
# Method in brief: as §1
# ETV3 = biological target: T12, ETV3 (Homo sapiens, UniProt P41162-2 1-143); settings: protein: recombinant; tags: N-terminal GST; dsDNA, one strand shown
# T12 sequence: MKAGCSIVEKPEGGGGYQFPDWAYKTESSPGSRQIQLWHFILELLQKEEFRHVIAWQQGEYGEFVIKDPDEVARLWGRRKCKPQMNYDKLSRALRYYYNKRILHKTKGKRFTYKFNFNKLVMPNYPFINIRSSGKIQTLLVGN
# Method in brief: as §1
# ETV6 = ETV6 (Homo sapiens, UniProt P41212 1-452); settings: protein: recombinant; tags: N-terminal GST; dsDNA, one strand shown
# Method in brief: as §1
# ETV6, sequence (P41212 whole entry): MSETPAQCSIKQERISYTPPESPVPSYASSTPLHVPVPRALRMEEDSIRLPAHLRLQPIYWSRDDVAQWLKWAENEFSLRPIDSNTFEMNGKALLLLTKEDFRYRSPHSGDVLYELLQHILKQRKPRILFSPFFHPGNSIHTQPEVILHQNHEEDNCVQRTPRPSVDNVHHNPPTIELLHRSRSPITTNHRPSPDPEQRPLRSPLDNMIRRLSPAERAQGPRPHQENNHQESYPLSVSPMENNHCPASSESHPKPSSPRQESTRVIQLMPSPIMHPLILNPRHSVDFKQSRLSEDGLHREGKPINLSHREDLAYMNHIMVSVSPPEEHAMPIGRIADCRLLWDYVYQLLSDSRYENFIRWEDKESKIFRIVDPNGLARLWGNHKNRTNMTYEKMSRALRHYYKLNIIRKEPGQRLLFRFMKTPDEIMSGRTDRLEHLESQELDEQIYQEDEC
# ETV5, sequence (P41161 whole entry): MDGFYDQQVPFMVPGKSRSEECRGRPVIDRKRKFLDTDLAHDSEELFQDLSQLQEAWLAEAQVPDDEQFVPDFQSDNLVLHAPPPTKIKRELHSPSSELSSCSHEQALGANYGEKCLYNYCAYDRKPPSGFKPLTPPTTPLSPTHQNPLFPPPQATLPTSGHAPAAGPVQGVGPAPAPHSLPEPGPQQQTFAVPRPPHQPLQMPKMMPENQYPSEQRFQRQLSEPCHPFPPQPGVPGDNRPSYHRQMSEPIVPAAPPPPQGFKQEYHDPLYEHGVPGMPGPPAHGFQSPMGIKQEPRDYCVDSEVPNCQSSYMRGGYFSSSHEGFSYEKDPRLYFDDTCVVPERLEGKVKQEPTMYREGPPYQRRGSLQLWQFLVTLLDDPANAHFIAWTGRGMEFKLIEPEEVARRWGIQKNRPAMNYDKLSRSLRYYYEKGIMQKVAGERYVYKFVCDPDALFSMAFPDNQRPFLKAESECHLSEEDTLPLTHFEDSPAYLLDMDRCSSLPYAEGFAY
# ETV1, sequence (P50549 whole entry): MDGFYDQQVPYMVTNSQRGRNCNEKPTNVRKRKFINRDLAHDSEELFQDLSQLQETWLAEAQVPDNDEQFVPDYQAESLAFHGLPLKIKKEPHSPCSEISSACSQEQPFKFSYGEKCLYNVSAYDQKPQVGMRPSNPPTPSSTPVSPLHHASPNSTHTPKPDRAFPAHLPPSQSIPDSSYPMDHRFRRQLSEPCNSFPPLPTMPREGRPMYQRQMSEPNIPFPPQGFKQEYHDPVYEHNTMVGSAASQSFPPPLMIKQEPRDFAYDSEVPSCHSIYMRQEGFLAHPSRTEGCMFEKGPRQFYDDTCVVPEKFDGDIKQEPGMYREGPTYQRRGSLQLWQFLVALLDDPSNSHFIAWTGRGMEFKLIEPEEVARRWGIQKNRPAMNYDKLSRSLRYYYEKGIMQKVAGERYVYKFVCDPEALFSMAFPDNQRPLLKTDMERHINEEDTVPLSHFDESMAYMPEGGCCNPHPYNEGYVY
# HSF1, sequence (Q00613 whole entry): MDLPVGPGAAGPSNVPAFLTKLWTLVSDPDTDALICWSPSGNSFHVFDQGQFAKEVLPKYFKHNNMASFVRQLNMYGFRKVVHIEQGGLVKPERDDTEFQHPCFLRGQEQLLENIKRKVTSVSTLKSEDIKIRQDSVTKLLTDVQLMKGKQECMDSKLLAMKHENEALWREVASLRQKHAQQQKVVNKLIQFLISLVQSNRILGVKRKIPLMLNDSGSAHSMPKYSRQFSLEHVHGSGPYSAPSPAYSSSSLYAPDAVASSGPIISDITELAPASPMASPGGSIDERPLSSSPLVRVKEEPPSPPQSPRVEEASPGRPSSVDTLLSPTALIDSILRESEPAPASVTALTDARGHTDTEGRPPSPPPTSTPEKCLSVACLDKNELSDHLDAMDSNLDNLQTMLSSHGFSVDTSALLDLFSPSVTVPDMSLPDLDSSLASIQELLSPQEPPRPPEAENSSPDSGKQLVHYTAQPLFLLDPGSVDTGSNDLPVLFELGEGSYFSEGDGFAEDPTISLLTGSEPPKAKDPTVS
# CRX, sequence (O43186 whole entry): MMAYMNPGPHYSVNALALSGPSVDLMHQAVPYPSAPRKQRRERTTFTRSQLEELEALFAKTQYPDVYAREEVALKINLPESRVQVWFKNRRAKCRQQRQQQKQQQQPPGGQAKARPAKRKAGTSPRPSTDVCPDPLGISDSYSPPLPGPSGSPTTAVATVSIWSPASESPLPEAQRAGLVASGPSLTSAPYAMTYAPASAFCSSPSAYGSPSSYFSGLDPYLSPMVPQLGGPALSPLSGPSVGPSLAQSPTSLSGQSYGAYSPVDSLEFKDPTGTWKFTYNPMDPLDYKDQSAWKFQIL
# ELF4, sequence (Q99607 whole entry): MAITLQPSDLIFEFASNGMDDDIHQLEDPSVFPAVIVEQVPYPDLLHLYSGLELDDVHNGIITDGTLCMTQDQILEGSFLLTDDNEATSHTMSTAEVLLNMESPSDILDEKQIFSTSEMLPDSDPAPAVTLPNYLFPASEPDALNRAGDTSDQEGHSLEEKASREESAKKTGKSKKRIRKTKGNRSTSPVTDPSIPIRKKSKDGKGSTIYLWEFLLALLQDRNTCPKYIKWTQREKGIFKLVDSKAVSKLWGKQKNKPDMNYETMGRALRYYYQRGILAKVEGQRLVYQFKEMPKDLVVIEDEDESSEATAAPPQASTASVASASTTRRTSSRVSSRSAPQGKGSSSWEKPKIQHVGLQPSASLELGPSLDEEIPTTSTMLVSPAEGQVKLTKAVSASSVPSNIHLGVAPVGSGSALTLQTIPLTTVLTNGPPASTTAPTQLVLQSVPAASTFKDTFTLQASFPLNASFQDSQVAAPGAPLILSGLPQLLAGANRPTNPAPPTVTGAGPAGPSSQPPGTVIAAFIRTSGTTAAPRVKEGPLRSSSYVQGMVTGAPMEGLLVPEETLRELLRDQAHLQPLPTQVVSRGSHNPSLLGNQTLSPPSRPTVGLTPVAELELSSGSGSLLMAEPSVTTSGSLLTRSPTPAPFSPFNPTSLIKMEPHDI
sequence,measurement,setting,value
CTACGC,binding signal,FEV,"1.62 fold enrichment (6-mer frequency, TF over GST control)"
same,binding signal,ETV5,"1.6 fold enrichment (6-mer frequency, TF over GST control)"
same,binding signal,HSF1,"1.39 fold enrichment (6-mer frequency, TF over GST control)"
same,binding signal,SPIC,"1.36 fold enrichment (6-mer frequency, TF over GST control)"
same,binding signal,ELF4,"1.51 fold enrichment (6-mer frequency, TF over GST control)"
same,binding signal,ELK4,"1.6 fold enrichment (6-mer frequency, TF over GST control)"
same,binding signal,ETV2,"1.57 fold enrichment (6-mer frequency, TF over GST control)"
same,binding signal,ELF3,"1.57 fold enrichment (6-mer frequency, TF over GST control)"
same,binding signal,CRX,"1.38 fold enrichment (6-mer frequency, TF over GST control)"
same,binding signal,ETV1,"1.55 fold enrichment (6-mer frequency, TF over GST control)"
same,binding signal,ERF,"1.72 fold enrichment (6-mer frequency, TF over GST control)"
same,binding signal,ETV3L,"1.5 fold enrichment (6-mer frequency, TF over GST control)"
same,binding signal,ETS2,"1.59 fold enrichment (6-mer frequency, TF over GST control)"
same,binding signal,SPDEF,"1.56 fold enrichment (6-mer frequency, TF over GST control)"
same,binding signal,ETV7,"1.42 fold enrichment (6-mer frequency, TF over GST control)"
same,binding signal,ELF5,"1.49 fold enrichment (6-mer frequency, TF over GST control)"
same,binding signal,ETV3,"1.59 fold enrichment (6-mer frequency, TF over GST control)"
same,binding signal,ETV6,"1.64 fold enrichment (6-mer frequency, TF over GST control)"
